Compound activity (PubChem)
DT40 TDP1 no CPT – qHTS for Inhibitors of human tyrosyl-DNA phosphodiesterase 1 (TDP1): qHTS in cells in absence of CPT | hit rate 15% among 420,000 | DT40 Tdp1-/- hTDP1 cells, no CPT, ATP luminescence, 48 h | Potency, µM (highest dose often 46.2 µM), without a hit: at the highest dose activity change, negative = growth inhibition, hits mostly inhibitors; also: % is scaled to controls: 0 for no effect and ±100 for the full control effect; nearly all actives have a fitted effect of over 55% in size
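Seeded 400 DT40-hTDP1 cells/well (vehicle DMSO, no 20 nM CPT); pinned compounds; ≥48 hr at 37 °C; CellTiter-Glo luminescence as viability measure.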
TDP1 cell CPT – DT40-hTDP1 cell growth loss with CPT; chicken DT40 Tdp1-/-;hTDP1 cells + 20 nM CPT, ATP luminescence, 48 h; Potency, µM (series often up to 46.2 µM), for inactives: at the highest dose activity change, negative = growth inhibition, actives largely listed as inhibitors; hit rate 12% among 420,000; AID 686979; also: % is scaled to controls: 0 for no effect and ±100 for the full control effect; nearly all actives have a fitted effect of over 55% in size
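Cell growth measured by CellTiter-Glo luminescence after a minimum 48 h, 37 C compound exposure with 20 nM CPT in Tdp1-knockout DT40 cells stably expressing hTDP1, seeded 400/well; qHTS titration format.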
TGFb inhibitor – TGF-b pathway inhibition; Potency, µM (series often up to 46.1 µM), for the others: at the highest dose activity, negative = inhibition, actives largely listed as inhibitors; HepG2 CAGA-GFP TGF-b/SMAD3 reporter, GFP fluorescence, 18 h; TGF-beta stimulated, 500 pg/mL final; hit rate 1.2% among 410,000; also: % is scaled to controls: 0 for no effect and ±100 for the full control effect; nearly all actives have a fitted effect of over 65% in size
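TGF-beta reporter screen: HEPG2 CAGA-GFP, 1% FBS, 500 pg/mL TGF-beta final, 18 h; per-cell GFP summed per well; curves fitted and categorized by class.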
HT1080 IDH1KD tx – toxicity to HT-1080 IDH1 knockdown cells (counter line). HT-1080 IDH1 knockdown viability, ATP luminescence, 48 h. hit rate 2% among 360,000. AID 686971. Potency, µM (doses to about 46.1 µM), without a hit: at the highest dose activity, negative = toxicity, actives largely listed as cytotoxic;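 also: 0% = DMSO wells and -100% = cell-free medium wells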
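In this qHTS, HT-1080 cells depleted of IDH1 are exposed for 48 h at 37 °C to compound titrations. Toxicity is scored from CellTiter-Glo luminescence, with DMSO as full viability and medium alone as none.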
HT1080NT lethal – kills 2HG-producing HT-1080-NT fibrosarcoma cells | hit rate 1.6% among 360,000 | Potency, µM (highest dose often 46.1 µM), without a hit: at the highest dose activity, negative = less viability, usual class: cytotoxic | HT-1080-NT fibrosarcoma viability, CellTiter-Glo ATP luminescence, 48 h;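 also: NT is the 2HG producing partner of a matched IDH1 knockdown line; 0% = DMSO-treated cells and -100% = media-only wells without cells; nearly all actives have a fitted effect of over 55% in size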
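Viability of the 2HG-overproducing fibrosarcoma line after 48 hours of compound exposure at 37 degrees C was determined by luminescence with CellTiter-Glo, and concentration-effect curves were then fitted and categorized.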
HepG2 viability – counter-screen for TGF-b inhibitors: cytotoxicity in HepG2 cells; HepG2 CAGA-GFP viability, ATP luminescence, 18 h; Potency, µM (doses to about 46.1 µM), for inactives: at the highest dose activity change, negative = cytotoxicity, usual class: cytotoxic; hit rate 0.76% among 410,000; AID 588856
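HepG2 CAGA-GFP cells (1000/well, DMEM with 1% FBS) received compound, then TGF-beta at 500 pg/mL final, and were incubated 18 hours at 37 degrees C. Viability was read by CellTiter-Glo luminescence. Media-only wells were set as complete cell-killing and DMSO as no toxicity.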
* marks the source's active call; other numbers are inactive results; ? = inconclusive; . = no result shown; [ ] = remark or other dose. A selection: hits, their analogues and other compounds. The true share with any hit is near 17%. Calls follow the shape of the dose curve; as a rule, active = well fitted curve in the direction sought with a large enough effect; inconclusive = small, poorly fitted or top-dose-only effect, or another doubt; inactive = no such curve, though single readings can be large; an effect the other way counts as inactive or inconclusive. Potency is read from the fitted curve at half-maximal effect.

SMILES	DT40 TDP1 no CPT	TDP1 cell CPT	TGFb inhibitor	HT1080 IDH1KD tx	HT1080NT lethal	HepG2 viability
COC(=O)C1=C(c2ccc3ccccc3c2)C[C@@H]2CC[C@H]1N2C(=O)NC1CCCCC1	16.4µM*	?	-33.7%	2.4%	2.0%	-23.5%
COc1ccc(-c2cc(-c3ccccc3)[n+](C)c(-c3ccccc3)c2)cc1	0.581µM*	1.03µM*	?	14.6µM*	?	-12.8%
C[n+]1c(-c2ccccc2)cc(CCCCc2cc(-c3ccccc3)[n+](C)c(-c3ccccc3)c2)cc1-c1ccccc1	5.17µM*	2.59µM*	0.0%	?	?	-22.0%
COc1ccc(OC)c(CC(=O)O)c1	-0.6%	-0.3%	-3.1%	-0.2%	6.1%	-2.5%
C[C@]12C=CC(=O)C=C1CC[C@@H]1C2=CC[C@]2(C)[C@@H](C(=O)CN3CCN(c4cc(N5CCCC5)nc(N5CCCC5)n4)CC3)CC[C@@H]12	13µM*	18.4µM*	1.5%	-24.8%	-26.1%	25.1µM*
CCOC(=O)Cn1cc(C=C2C(=O)N(C)C(=O)N(C)C2=O)c2ccccc21	-4.0%	3.4%	7.08µM*	6.2%	7.4%	-41.7%
Cc1ccc2c(c1)C1CN(C)CCC1N2C(=O)c1cccnc1Cl (configuration not stated)	-22.0%	-14.3%	-2.4%	4.0%	1.6%	-27.5%
COC(=O)C1=C(c2ccc(F)cc2OCc2ccccc2)C[C@@H]2CC[C@H]1N2C(=O)NCc1ccc(F)cc1	?	?	-29.6%	-10.3%	-18.2%	-7.5%
O=C(CSc1nc2ccccc2c(=O)n1-c1ccccc1)Nc1ccc2c(c1)CCC2	20.6µM*	?	2.2%	-0.2%	-1.9%	-10.3%
Cc1ccccc1-c1nc(CN2C(=O)CN=C(c3ccccc3)c3ccccc32)c(C)o1	-78.0%	?	?	.	.	-59.3%
C=CCn1c(O)c(C(CC)=NCc2cc(OC)cc(OC)c2)c(=O)[nH]c1=O	7.31µM*	7.31µM*	-14.6%	23.1µM*	23.1µM*	-58.3%
CCOc1ccc(NC(=O)c2c(O)[nH]c(=O)[nH]c2=O)cc1	16.4µM*	23.1µM*	?	3.8%	3.9%	-14.9%
CC(C(=O)N1CCC2(CC1)OCCO2)C1Sc2ccccc2NC1=O (configuration not stated)	-0.1%	-14.7%	-2.6%	2.2%	0.8%	18.9%
COc1ccc(C(CC(=O)N2CCC3(CC2)OCCO3)NS(=O)(=O)c2ccc(C)cc2)cc1 (configuration not stated)	-7.5%	-0.5%	?	5.4%[9.24 µM]	10.8%	5.3%
Cc1nc2ccccc2c(=O)n1-c1ccc(Br)cc1[N+](=O)[O-]	?	?	2.8%	7.8%	-1.9%	-2.7%
COC(=O)C1=C(c2ccc(F)cc2OCc2ccccc2)C[C@@H]2CC[C@H]1N2C(=O)NCc1ccccc1C(F)(F)F	?	?	?	3.6%	0.6%	-18.7%
Cc1cccc(CN2CCc3nc(N4CCN(c5ccccn5)CC4)ncc3C2)c1	10.3µM*	14.6µM*	0.0%	.	.	-13.4%
Cc1cccc(C)c1-n1nnnc1C(c1cccc2ccccc12)N1CCC2(CC1)C(=O)NCN2c1ccccc1 (configuration not stated)	11.6µM*	18.4µM*	-46.2%	0.4%	3.6%	-22.0%
Ic1cncc(OC[C@@H]2CCN2)c1	-1.1%	13.7%	.	.	.	.
COC(=O)C1=C(c2cc3ccccc3o2)C[C@@H]2CC[C@H]1N2C(=O)NCCNC(C)=O	.	-20.8%	?	0.5%	-0.1%	-2.3%
CCOC(=O)[C@]12Cc3c(cc(OC)c(OC)c3OC)[C@H]1N(C1CCCCC1)C(=O)c1ccccc12	3.66µM*	2.91µM*	.	2.91µM*	3.26µM*	.
CC(C)c1ccc(Cc2cn3cc(-c4cc5ccccc5oc4=O)nc3s2)cc1	0.184µM*	0.259µM*	-14.2%	.	.	1.4%
CN1c2ccccc2C(NCCCCCCC(=O)O)c2ccc(Cl)cc2S1(=O)=O (configuration not stated)	?	6.4%	.	.	.	.
CN(C)c1ccc(C=C2C(=O)NC(=S)NC2=O)cc1	16.4µM*	8.2µM*	-6.2%	?	-24.1%	-23.9%
Cc1ccc(NC(=O)Nc2ccc3nc(N4CCN(C)CC4)cc(C)c3c2)cc1F	4.11µM*	5.17µM*	25.5%	.	.	-22.8%
SMILES	DT40 TDP1 no CPT	TDP1 cell CPT	TGFb inhibitor	HT1080 IDH1KD tx	HT1080NT lethal	HepG2 viability
C[C@@H]1CN(CCCn2c3ccccc3c3ccccc32)C[C@H](C)N1	8.41µM*	7.5µM*	.	.	.	.
CC(C)CN1CCCC2(CCN(C(=O)c3ccncc3)CC2)C1	1.2%	2.3%	.	.	.	.
Cc1ccc(-c2nc(CN3C(=O)CN=C(c4ccccc4Cl)c4cc(Cl)ccc43)c(C)o2)cc1	14.6µM*	16.4µM*	?	.	.	-44.3%
Brc1ccc2[nH]cc(C=NN3CCCCCC3)c2c1	13µM*	23.1µM*	-21.5%	10.7%	4.5%	-2.8%
C=CCn1c(O)c(C(CC)=NCCC2=CCCCC2)c(=O)[nH]c1=O	-29.9%	?	-6.6%	3.1%	6.4%	-32.0%
Cc1ccc2c(c1)[C@@H]1CN(C)CC[C@@H]1N2C(=O)Nc1cccc(C(F)(F)F)c1	11.2µM*	11.2µM*	?	?	12.6µM*	-92.4%
CC(=O)OC1(c2ccccc2)CCN(C2CCCCC2)CC1C (configuration not stated)	?	0.3%	1.7%	-0.4%	6.6%	-23.0%
Cc1cc(N2CCCCC2)nc2ccc(NC(=O)/C=C/c3ccc(OC(C)C)cc3)cc12	7.31µM*	9.2µM*	?	.	.	-23.1%
CC(=O)OC1CC[C@@]2(C)C(=CC(=O)C3C4CCC(OC(C)=O)[C@@]4(C)CCC32)C1 (some centres not stated)	?	-12.9%	?	9.9%	17.4%	2.2%
COC(=O)C1=C(c2cccc(OCc3ccccc3)c2)C[C@@H]2CC[C@H]1N2C(=O)NCc1ccccc1	?	?	?	-6.6%	-18.6%	-14.4%
CC1(C)c2[nH]c3ccccc3c2C[C@@H]2C(=O)N(Cc3ccccc3F)C(=O)N21	.	.	?	.	.	-16.3%
CN1OC[C@@H]2COc3ccc4ccccc4c3[C@@H]21	10.1%	25.5%	-0.9%	6.2%	0.9%	0.4%
Cc1ccc2c(c1)C1CN(C)CCC1N2C(=O)Nc1cccc(C(F)(F)F)c1 (configuration not stated)	?	20.6µM*	0.0%	?	?	-86.4%
CCOP(=O)(/C(C#N)=C(\C)O)c1ccccc1 (configuration not stated)	?	-21.1%	6.6%	-0.1%	-1.9%	2.9%
ClCCN(CCCl)/C(=C\c1ccccc1)c1ccnc2ccccc12	3.55µM*	5.62µM*	?	.	.	-42.5%
